For part of these data: Results with a measured potency or affinity are listed apart.
Legend:
Design in all cases: scale not given: direction of the effect not stated beside the values
[1] = target: Protein translocase subunit SecA (Escherichia coli (strain K12)) (UniProt P10408); assay: Assay to Identify E. coli SecA ATPase Inhibitors; assay type: functional; settings: 30 µM
[2] = target: T1, Ubiquitin-activating enzyme e1, putative (Leishmania donovani (strain BPK282A1)) (UniProt E9BSI1); assay: Leishmania donovani Ubiquitin Activating Enzyme (LdE1); assay type: functional; settings: 30 µM
T1 sequence (whole entry): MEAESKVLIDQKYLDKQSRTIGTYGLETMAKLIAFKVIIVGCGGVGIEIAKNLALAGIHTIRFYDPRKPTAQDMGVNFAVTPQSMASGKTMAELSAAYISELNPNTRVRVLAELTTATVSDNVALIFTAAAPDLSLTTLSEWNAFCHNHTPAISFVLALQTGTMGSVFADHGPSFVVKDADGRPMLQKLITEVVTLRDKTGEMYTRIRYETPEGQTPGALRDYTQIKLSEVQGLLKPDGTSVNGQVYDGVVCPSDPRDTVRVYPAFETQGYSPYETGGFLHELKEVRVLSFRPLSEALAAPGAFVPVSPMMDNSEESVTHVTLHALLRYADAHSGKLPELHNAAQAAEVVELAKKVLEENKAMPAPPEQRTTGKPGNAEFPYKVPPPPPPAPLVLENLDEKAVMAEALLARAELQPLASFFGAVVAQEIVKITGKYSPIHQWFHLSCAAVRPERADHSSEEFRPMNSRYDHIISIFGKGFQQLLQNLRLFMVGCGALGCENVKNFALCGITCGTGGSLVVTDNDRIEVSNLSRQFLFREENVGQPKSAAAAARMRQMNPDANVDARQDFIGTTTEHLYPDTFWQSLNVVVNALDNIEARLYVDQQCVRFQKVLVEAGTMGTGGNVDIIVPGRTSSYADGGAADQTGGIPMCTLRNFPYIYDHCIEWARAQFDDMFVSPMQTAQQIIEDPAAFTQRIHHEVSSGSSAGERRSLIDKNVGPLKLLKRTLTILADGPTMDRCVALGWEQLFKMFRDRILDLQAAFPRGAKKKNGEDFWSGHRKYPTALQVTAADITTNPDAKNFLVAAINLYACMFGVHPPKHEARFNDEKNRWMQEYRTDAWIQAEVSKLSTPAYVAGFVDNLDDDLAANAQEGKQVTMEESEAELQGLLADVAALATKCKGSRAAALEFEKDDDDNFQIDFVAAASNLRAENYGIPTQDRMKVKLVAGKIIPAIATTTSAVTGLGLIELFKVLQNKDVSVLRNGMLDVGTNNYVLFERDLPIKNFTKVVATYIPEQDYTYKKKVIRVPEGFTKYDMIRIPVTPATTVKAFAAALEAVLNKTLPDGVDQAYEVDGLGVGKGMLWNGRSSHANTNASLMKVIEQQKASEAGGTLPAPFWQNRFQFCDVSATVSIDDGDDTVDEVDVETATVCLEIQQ

[3] = target: Sialic acid-binding Ig-like lectin 9 (Homo sapiens) (UniProt Q9Y336); assay: Hs-Siglec9 ALPHAscreen SOP 20170721; settings: 10 µM
[4] = test system: Trypanosoma cruzi; assay: Trypanosoma cruzi phosphomannomutase and mannose-1-phosphate guanylyltransferase assay; assay type: functional; settings: 10 µM
[5] = target: T2, Arginase-2, mitochondrial (Homo sapiens) (UniProt P78540); assay: in vitro enzyme assay to detect the production of urea directly proportional to the activity of Arginase II; assay type: functional; settings: 33.3 µM; note: in the data most compounds retested in dose-response had high values
T2 sequence (whole entry): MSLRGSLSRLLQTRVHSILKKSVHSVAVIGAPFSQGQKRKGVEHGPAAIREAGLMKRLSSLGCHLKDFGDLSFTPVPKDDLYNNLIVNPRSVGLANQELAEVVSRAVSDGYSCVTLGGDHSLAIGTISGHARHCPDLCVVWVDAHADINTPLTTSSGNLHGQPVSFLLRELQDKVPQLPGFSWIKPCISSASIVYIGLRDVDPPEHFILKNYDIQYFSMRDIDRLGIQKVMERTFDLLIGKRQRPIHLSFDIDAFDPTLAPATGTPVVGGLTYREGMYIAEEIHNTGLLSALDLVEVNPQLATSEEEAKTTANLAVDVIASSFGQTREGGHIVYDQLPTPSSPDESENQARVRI

[6] = target: T3, Proteasome subunit beta (Trypanosoma cruzi) (UniProt O96673); assay: Trypanosoma cruzi proteasome chymotrypsin-like activity (TcProtChymo) assay.; note: in the data most compounds retested in dose-response had high values; assay type: functional; settings: 9.37 µM
T3 sequence (whole entry): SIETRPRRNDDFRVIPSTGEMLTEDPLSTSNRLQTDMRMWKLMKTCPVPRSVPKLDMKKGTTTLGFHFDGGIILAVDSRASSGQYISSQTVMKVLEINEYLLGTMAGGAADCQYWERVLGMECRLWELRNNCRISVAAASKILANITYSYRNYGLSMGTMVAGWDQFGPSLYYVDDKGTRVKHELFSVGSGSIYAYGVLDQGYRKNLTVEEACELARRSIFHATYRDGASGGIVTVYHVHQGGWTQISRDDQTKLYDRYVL

[7] = organism: Homo sapiens; assay: To identify inhibition of the IFN signalling (Jak-Stat) pathway via expression of an eGFP reporter gene under the control of an IFN-stimulated response element (ISRE) containing MxA promoter.; assay type: functional; settings: 30 µM
[8] = target: T4, Tyrosyl-tRNA synthetase, putative (Trypanosoma cruzi (strain CL Brener)) (UniProt Q4DSP6); assay: Trypanosoma cruzi tyrosyl tRNA synthetase (TcYRS) _High Tyrosine SOP; assay type: functional; settings: 30 µM; note: in the data most compounds retested in dose-response had high values
T4 sequence (whole entry): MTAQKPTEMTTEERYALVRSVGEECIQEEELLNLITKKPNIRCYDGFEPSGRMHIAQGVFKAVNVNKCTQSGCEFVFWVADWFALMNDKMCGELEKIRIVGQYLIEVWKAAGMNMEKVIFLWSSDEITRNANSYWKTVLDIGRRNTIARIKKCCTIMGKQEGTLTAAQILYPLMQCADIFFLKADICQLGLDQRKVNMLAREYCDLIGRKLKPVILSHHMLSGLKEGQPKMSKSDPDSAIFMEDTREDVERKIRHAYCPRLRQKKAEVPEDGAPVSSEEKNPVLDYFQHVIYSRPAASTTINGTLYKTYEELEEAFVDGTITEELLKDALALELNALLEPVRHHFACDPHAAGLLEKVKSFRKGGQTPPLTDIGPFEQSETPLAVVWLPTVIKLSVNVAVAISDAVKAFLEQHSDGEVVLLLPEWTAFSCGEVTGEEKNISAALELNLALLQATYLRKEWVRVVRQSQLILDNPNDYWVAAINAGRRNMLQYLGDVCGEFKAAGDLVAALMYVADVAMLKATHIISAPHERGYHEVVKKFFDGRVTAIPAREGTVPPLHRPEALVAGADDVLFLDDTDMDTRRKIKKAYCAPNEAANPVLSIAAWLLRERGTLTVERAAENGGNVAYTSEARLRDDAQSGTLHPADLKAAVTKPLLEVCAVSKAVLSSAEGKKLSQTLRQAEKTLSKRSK

[9] = target: T4, Tyrosyl-tRNA synthetase, putative (Trypanosoma cruzi (strain CL Brener)); assay: Trypanosoma cruzi tyrosyl tRNA synthetase (TcYRS) SOP; assay type: functional; settings: 30 µM
[10] = target: Chromo domain-containing protein 1 (Saccharomyces cerevisiae (strain ATCC 204508 / S288c) (Baker's yeast)) (UniProt P32657); assay: ScCHD-1 Enzyme Inhibition Assay; assay type: functional; settings: 30 µM; note: in the data most compounds retested in dose-response had high values
Chain of Chromo domain-containing protein 1 (Saccharomyces cerevisiae (strain ATCC 204508 / S288c) (Baker's yeast)) (P32657 whole entry, the tested form may be a part): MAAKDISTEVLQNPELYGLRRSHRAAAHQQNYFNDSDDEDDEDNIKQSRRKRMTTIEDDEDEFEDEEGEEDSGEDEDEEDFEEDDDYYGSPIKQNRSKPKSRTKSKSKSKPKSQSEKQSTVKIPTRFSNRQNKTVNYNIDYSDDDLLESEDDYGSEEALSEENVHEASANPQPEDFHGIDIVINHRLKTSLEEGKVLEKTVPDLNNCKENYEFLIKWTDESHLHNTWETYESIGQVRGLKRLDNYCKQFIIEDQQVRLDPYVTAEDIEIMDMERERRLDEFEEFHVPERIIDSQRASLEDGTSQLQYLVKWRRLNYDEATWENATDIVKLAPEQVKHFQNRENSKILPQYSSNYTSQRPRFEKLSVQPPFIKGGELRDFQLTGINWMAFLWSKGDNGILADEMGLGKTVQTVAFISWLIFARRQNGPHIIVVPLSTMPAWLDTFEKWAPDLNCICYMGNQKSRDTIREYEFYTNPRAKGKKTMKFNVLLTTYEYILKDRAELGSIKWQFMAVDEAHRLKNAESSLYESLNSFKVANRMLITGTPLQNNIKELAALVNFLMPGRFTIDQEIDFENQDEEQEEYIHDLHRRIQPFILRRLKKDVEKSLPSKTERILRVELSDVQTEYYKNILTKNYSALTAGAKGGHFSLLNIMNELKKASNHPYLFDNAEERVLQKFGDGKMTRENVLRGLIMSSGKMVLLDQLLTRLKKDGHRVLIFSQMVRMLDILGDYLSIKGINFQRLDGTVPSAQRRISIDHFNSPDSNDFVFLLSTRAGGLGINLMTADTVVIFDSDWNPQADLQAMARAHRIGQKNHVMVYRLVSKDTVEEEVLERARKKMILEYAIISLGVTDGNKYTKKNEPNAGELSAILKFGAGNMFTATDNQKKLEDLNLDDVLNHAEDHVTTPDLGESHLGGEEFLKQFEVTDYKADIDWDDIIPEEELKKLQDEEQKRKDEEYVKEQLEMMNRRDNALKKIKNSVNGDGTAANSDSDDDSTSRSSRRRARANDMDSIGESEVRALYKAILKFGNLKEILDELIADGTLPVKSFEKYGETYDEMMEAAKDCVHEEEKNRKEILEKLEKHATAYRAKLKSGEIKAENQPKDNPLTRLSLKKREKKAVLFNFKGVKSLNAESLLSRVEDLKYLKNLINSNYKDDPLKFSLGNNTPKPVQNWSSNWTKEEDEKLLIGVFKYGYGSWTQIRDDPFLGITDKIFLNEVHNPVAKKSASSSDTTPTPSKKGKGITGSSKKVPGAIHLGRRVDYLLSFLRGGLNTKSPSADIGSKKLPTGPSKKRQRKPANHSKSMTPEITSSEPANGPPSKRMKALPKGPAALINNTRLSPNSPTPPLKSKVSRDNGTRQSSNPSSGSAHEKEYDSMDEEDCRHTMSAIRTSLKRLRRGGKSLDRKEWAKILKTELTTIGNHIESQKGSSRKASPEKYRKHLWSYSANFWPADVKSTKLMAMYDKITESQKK

Chain of Sialic acid-binding Ig-like lectin 9 (Homo sapiens) (Q9Y336 whole entry): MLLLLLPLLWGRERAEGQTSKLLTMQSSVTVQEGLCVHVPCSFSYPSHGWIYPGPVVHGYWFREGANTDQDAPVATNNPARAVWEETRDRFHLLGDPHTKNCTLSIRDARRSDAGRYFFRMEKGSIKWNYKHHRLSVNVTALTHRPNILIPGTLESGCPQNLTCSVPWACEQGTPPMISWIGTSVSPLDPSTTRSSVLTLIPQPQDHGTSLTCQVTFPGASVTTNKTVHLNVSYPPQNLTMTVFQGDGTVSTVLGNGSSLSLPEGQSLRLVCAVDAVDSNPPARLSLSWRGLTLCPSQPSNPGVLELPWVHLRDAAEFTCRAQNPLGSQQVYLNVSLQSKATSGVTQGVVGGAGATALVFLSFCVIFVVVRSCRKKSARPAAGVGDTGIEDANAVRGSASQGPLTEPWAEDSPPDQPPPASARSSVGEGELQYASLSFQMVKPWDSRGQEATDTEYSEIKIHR
Chain of Protein translocase subunit SecA (Escherichia coli (strain K12)) (P10408 whole entry): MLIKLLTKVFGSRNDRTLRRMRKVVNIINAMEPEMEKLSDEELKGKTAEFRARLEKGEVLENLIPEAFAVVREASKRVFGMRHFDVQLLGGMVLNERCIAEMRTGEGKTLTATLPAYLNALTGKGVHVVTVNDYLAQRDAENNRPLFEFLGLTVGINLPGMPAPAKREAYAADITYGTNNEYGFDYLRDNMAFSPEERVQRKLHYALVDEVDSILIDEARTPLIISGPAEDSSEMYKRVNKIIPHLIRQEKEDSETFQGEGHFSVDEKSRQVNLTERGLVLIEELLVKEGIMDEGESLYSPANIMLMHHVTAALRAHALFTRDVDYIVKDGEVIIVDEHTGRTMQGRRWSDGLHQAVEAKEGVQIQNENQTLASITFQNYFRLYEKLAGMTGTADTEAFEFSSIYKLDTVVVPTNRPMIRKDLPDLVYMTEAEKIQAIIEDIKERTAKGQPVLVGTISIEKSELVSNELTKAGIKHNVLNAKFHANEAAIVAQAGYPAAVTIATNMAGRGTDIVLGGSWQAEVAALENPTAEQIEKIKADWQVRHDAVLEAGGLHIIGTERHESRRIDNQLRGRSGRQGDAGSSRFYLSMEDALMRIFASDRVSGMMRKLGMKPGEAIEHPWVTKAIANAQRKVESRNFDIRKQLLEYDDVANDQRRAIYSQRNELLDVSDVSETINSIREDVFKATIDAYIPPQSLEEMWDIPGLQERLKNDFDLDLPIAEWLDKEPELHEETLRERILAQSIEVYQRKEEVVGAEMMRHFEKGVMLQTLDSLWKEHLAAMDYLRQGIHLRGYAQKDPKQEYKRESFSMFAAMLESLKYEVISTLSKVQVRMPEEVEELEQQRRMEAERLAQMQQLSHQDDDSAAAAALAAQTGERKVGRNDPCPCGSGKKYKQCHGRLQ

Row | Compound | Percent Effect [1] | Percent Effect [2] | Percent Effect [3] | Percent Effect [4] | Percent Effect [5] | Percent Effect [6] | Percent Effect [7] | Percent Effect [8] | Percent Effect [9] | Percent Effect [10]
1 | Cc1cc(C2CCCN2Cc2cc(=O)n(C)c(=O)n2C)on1 (stereo not given) | -4.6% | 2.67% | 1.58% | 3.21% | 0.444% | 1.27% | 14.5% | 2.63% | 5.13% | -4.48%
2 | Cc1ccc(CNC(=O)CN2CCCC(Cn3cncn3)C2)s1 (stereo not given) | 0.165% | 21.3% | -6.68% | 3.61% | 3.99% | 22.3% | -8.31% | 4.74% | 12.8% | -11.2%
3 | Cc1ccc(NC2CCN(C(=O)c3cc(C(N)=O)cs3)CC2)nn1 | -3.49% | 2.67% | 2.8% | 1.41% | 0.444% | 7.55% | 21.6% | 1.58% | 5.13% | -4.07%
4 | COCCN1C(=O)CCC12CCN(C(=O)CC1CC1)CC2 | -0.652% | -1.3% | 0.0799% | -0.938% | 2.28% | 5.75% | 11.8% | -0.966% | -15% | 0.945%
5 | CCN1CCO[C@]2(CCC[C@H]2COCc2csc(C)n2)C1 | -5.1% | -1.3% | 11% | -0.292% | -7.29% | 3.27% | -2.57% | 3.68% | 5.13% | -0.161%
6 | COc1c(CNC2CCSc3ccc(F)cc32)c(C)nn1C (stereo not given) | 0.667% | 13% | 7.38% | -0.373% | -12.5% | 10.9% | 64.7% | 5.88% | 11.8% | -4.85%

Reference: ChEMBL document CHEMBL3988442, “University of Dundee, Small-Polar-MMV Screening Library” (2021)
